IL-1B inflam inh = qHTS for Inhibitors of Inflammasome Signaling: IL-1-beta AlphaLISA Primary Screen | AID 743279, 2014 | activity change, % at 57.5 µM | actives 4.7% (n = 360,000) | THP-1 LPS/ATP IL-1B secretion, AlphaLISA, 16 h; stronger effect = lower value; in the data active = activity change below about -50%; inconclusive = mostly about -30% to -49%
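THP-1 cells pretreated 1 hr with compounds (up to 57.5 uM final), then stimulated with LPS (250 ng/mL final) plus ATP (1.25 mM final); secreted IL-1B measured by AlphaLISA after 16 hr, decreased signal indicating inhibition.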
KB-V1 MDR tox = qHTS assay for MDR1-selective chemotherapeutics: Primary screen using the drug-selected MDR subline cells KB-V1; Potency, µM (series often up to 46.1 µM), most hits filed as cytotoxic; KB-V1 MDR cells viability, CellTiter-Glo, 72 h; actives 3.4% (n = 400,000); also: potency is read from the fitted curve at half-maximal effect; nearly all actives have a fitted effect of over 60% in size
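Cells of the MDR subline KB-V1 are plated, dosed with compound at multiple concentrations, and incubated 72 h at 37 degrees C; CellTiter-Glo is then added and luminescence read after 10 min.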
HT1080 IDH1KD tx = qHTS for induction of synthetic lethality in tumor cells producing 2HG: qHTS for the HT-1080-IDH1KD cell line. AID 686971, 2013. HT-1080 IDH1 knockdown viability, ATP luminescence, 48 h. Potency, µM (doses to about 46.1 µM), inactives show at the top dose activity, negative = toxicity, actives largely listed as cytotoxic. actives 2% (n = 360,000);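 also: potency is read from the fitted curve at half-maximal effect; 0% = DMSO wells and -100% = cell-free medium wells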
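Using the IDH1-knockdown HT-1080 line run in the same batch and compound series as the NT line, viability after 48 h at 37 °C was determined by CellTiter-Glo luminescence and expressed as % activity.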
HT1080NT lethal = qHTS for induction of synthetic lethality in tumor cells producing 2HG: qHTS for the HT-1080-NT fibrosarcoma cell line; HT-1080-NT fibrosarcoma viability, CellTiter-Glo ATP luminescence, 48 h; Potency, µM (titrated, usually from 46.1 µM), for inactives: at the top dose activity, negative = less viability, usual class: cytotoxic; actives 1.6% (n = 360,000); AID 686970, 2013;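 also: NT is the 2HG producing partner of a matched IDH1 knockdown line; potency is read from the fitted curve at half-maximal effect; 0% = DMSO-treated cells and -100% = media-only wells without cells; nearly all actives have a fitted effect of over 55% in size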
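A 48-hour cytotoxicity screen used HT-1080-NT cells plated 2 hours before compound delivery. ATP-based CellTiter-Glo luminescence measured viability, normalized to DMSO and no-cell controls.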
KB-3-1 cytotox = qHTS assay for MDR1-selective chemotherapeutics: Primary screen using the parental adenocarcinoma cell KB-3-1; Potency, µM (highest dose often 46.1 µM), most hits filed as cytotoxic; KB-3-1 viability, CellTiter-Glo ATP luminescence, 72 h; actives 1.4% (n = 400,000); also: potency is read from the fitted curve at half-maximal effect; nearly all actives have a fitted effect of over 60% in size
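Cells are dispensed, compounds pinned in, plates held at 37 °C for 72 h, then CellTiter-Glo is added and luminescence read after 10 minutes. Cell line: parental KB-3-1 in phenol-red-free DMEM, 10% FBS.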
An asterisk follows results filed as active; i = inactive; ? = inconclusive; . = not tested or not shown; ! = a repeat was not active; [ ] = dose if it differs, or a comment. An excerpt weighted towards active compounds, which were near 8.8% of everything screened. Unless noted, calls follow the shape of the dose curve; as a rule, active = well fitted curve in the direction sought with a large enough effect; inconclusive = small, poorly fitted or top-dose-only effect, or another doubt; inactive = no such curve, though single readings can be large; an effect the other way counts as inactive or inconclusive. Unless noted, % is scaled to controls: 0 for no effect and ±100 for the full control effect.

SMILES	IL-1B inflam inh	KB-V1 MDR tox	HT1080 IDH1KD tx	HT1080NT lethal	KB-3-1 cytotox
O=C(Nc1cccc2c1CCCC2)c1ccccc1F	11	i	12%	1%	i
O=C(COc1ccccc1[N+](=O)[O-])N/N=C/C=C/c1ccco1	0	i	10%	8%	i
O=c1c2ccccc2nc(/C=C/c2ccc(O)cc2)n1CCc1ccccc1	-27	15µM*	?	?	i
CCN1C=CC(=C2C(=O)c3ccccc3C2=O)C=C1	?	8.2µM*	11µM*	10µM*	15µM*
Cc1cccc(C(=O)Oc2c(Sc3ccccc3)c(C)nn2C(C)(C)C)c1	.	i	.	.	i
Cc1ccc(C)c(N2CCN(C(=O)c3ccc4nsnc4c3)CC2)c1	?	8.2µM*	9.2µM*	8.2µM*	12µM*
CC1CCCCC1NS(=O)(=O)c1ccc(S(=O)(=O)NCc2ccncc2)cc1 (stereo not drawn)	-22	16µM*	?	0%	i
CC(C)Cc1nc2ccccc2n1CCc1ccccc1	0	?	-14%	?	i
CN1C(=O)C(O)(CC(=O)c2ccc3c(c2)OCO3)c2ccccc21 (stereo not drawn)	3	i	-3%	9%	i
Cc1ccc(OCCSc2nc3ccccc3n2CC(=O)O)cc1C	-9	i	8%	6%	i
CCN(C(=O)Cn1c(=O)n(-c2ccccc2)c(=O)c2ccc(C(=O)NCc3ccc4c(c3)OCO4)cc21)c1cccc(C)c1	.	i	.	.	i
CN1CCN(CC(=O)Nc2nc(-c3c[nH]c4ccccc34)cs2)CC1	-68*	i	21µM*	?	i
COc1cccc(NC(=O)Nc2nc(SC(C)(C)C)ns2)c1	-73*	?	?	?	?
O=C(CCN1Cc2ccccc2C1)c1ccc2c(c1)OCCO2	-90*	i	11µM*	?	i
COCCCNC1=C(C#N)C(=O)NC(c2cccs2)S1 (stereo not drawn)	-25	i	4%	8%	i
c1ccc(CNc2nc(NCc3cccs3)nc3ccsc23)cc1	-57*	i	?	?	i
CC(CCc1ccccc1)NC(=O)C1CCN(S(=O)(=O)N2CCCCC2)CC1 (stereo not drawn)	-56*	?	1%	10%	i
CCOC(=O)NNc1ccc2nonc2c1[N+](=O)[O-]	-77*	i	?	?	?
C[C@@H]1[C@H](c2ccccc2)OCCS(=O)(=O)N1Cc1ccc(F)cc1	.	?	.	.	i
CN(C)S(=O)(=O)Oc1ccsc1C(=O)Nc1cccc(Cl)c1Cl	-26	21µM*	-21%	-19%	?
CCOc1ccc(-n2c(-c3ccc(Cl)cc3)c[n+]3c2SCC3)cc1	-86*	i	23µM*	-10%	16µM*
CC(=O)N(O)CCCCCNC(=O)CCC(=O)N(O)CCCCCNC(=O)CCC(=O)N(O)CCCCCN	60	?	?	?	21µM*!
COc1cccc(CNC(=O)CCC2CCCN(C(=O)c3cc4ccccc4o3)C2)c1 (stereo not drawn)	-90*	i	-7%	-3%	i
CCCCCCN1C=CC(=C2C(=O)c3ccccc3C2=O)C=C1	-12	i	2%	2%	?
CC1CCN(S(=O)(=O)c2ccc(C(=O)Nc3nnc(C4CC4)o3)cc2)CC1	60	i	?	-21%	?
SMILES	IL-1B inflam inh	KB-V1 MDR tox	HT1080 IDH1KD tx	HT1080NT lethal	KB-3-1 cytotox
Cc1cc(C)c(S(=O)(=O)Nc2ccc3c(c2)CCC3)c(C)c1	?	?	?	23µM*	i
Cc1cc(C(F)(F)F)nn1-c1nc(-c2ccccc2)cc(C(F)(F)F)n1	.	i	.	.	i
COc1ccc(OC)c(NC(=O)Cc2nn(C)c(=O)c3ccccc23)c1	46	?	-30%	-10%	i
O=C1CCc2cc([S+](=O)([O-])NC3CCOCC3)ccc2N1	.	i	.	.	i
O=C(Nc1nc2n(n1)C(c1ccc(Cl)cc1)CC(c1ccc(Cl)cc1)N2)c1ccco1 (stereo not drawn)	?	?	23µM*	23µM*	?
CC(C)C[C@H](NC(=O)N1CCn2c1nc1ccccc12)C(=O)NCc1ccccc1	-12	i	-7%	-11%	i
Cc1ccc(NC(=O)c2nc(C)n(-c3ccc([N+](=O)[O-])cc3)n2)cc1	-30	12µM*	13%	2%	i
O=C(Cc1ccccc1)NCC(=O)OCC(=O)c1ccc2ccccc2c1	.	i	.	.	i
CCSc1nnc(NS(=O)(=O)c2ccc(OC)cc2)s1	16	?	6%	5%	i
CCOC(=O)Cc1csc(NC(=O)Cn2c(=O)oc3ccccc32)n1	-84*	i	-5%	-6%	i
C1=CC2c3ccccc3NC(c3ccncc3)C2C1 (stereo not drawn)	-107*	i	-1%	-6%	i
Cc1cc(C)c(S(C)(=O)=O)c(Oc2cccc(Cl)c2)n1	14	i	-1%	2%	i
CCCCCCC[C@@H](C/C=C/CCC(=O)N(C)C/C(=C/Cl)C/C(=C\C(=O)N1CC(OC)=CC1=O)OC)OC	106	?	9.2µM*	5.8µM*	i
Cc1ccc(C(=O)Nc2nc3ccc(S(C)(=O)=O)cc3s2)o1	3	i	?	21µM*	i
CC(=O)c1c(C)[nH]c(C(=O)COc2cc(C)cc(C)c2)c1C	-10	2.6µM*	?	0%	i
CC(=O)Nc1ccc(N(C(=O)c2ccco2)C(C(=O)NC2CCCCC2)c2ccccc2)cc1 (stereo not drawn)	-53*	i	-3%	-4%	i
Cc1oc(-c2cccs2)cc1C(=O)N1CCCC(C)(C(=O)O)C1 (stereo not drawn)	27	i	5%	6%	i
Cc1ccc(NC(NC(=O)c2ccccc2[N+](=O)[O-])C(Cl)(Cl)Cl)cc1 (stereo not drawn)	-13	21µM*	0%	-1%	i
O=C(NC1CCCc2c1cnn2-c1ccccc1F)c1ccncc1 (stereo not drawn)	23	?	-23%	-1%	?

Assay outcomes: PubChem BioAssay, National Center for Advancing Translational Sciences (NCATS)
